Screening data from PubChem.
PfHsp90 yeast 2 – growth inhibition of PfHsp90-expressing yeast, primary screen, antimalarial PfHsp90 inhibitor project, S. cerevisiae, BacTiter-Glo luminescence, single point, set 2; 310,000 tested, 0.32% active; inhibition, % at 9.4 µM; BacTiter-Glo ATP, 48 h; yeast lacking PDR1 and PDR3 efflux regulators;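 active means every replicate shows inhibition above about 80%, whatever the replicate mean, limit read from the data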;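 further: 0% = DMSO neutral controls and 100% = 20 µM radicicol positive controls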
tim23-1 inh – growth inhibitors of tim23-1 mutant yeast, primary screen, luminescence, uHTS; S. cerevisiae tim23-1 growth, BacTiter-Glo luminescence, 24 h; inhibition, % at 20 µM; 330,000 tested, 1.3% active; AID 463212, 2010;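 active means growth inhibition of the mutant yeast at or above 50%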;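 further: temperature-sensitive mutant grown at 25 °C; plate controls were DMSO-treated mutant yeast for no effect and medium wells lacking yeast for full effect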
tim10-1 inh – growth inhibitors of tim10-1 mutant yeast, primary screen, luminescence, uHTS. S. cerevisiae tim10-1 ts strain growth, BacTiter-Glo, 24 h. inhibition, % at 20 µM. 330,000 tested, 2.2% active. AID 463190, 2010;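 active means inhibition of at least 40%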;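 further: mutant grown at 25 °C; 0% = DMSO wells with yeast and 100% = wells holding no yeast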
NLRP3 yeast inh – NALP3 inflammasome inhibitors in reconstituted yeast, primary screen, luminescence, uHTS; Yeast reconstituted NLRP3/ASC/caspase-1, beta-gal luminescence, 24 h; inhibition, % at 10 µM; 330,000 tested, 0.39% active;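 active means inhibition of 50% or more; inactive means inhibition below 50%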;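 further: plate controls were induced DMSO wells for no effect and uninduced yeast grown without galactose for full effect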
TIM10 inh – growth inhibitors of isogenic TIM10 control yeast, primary screen, counter-screen for tim10-1 yeast inhibitor project, luminescence, uHTS. S. cerevisiae TIM10 strain growth, BacTiter-Glo luminescence, 24 h. inhibition, % at 10 µM. 330,000 tested, 1.4% active. AID 463195, 2010;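 active means inhibition of 40% or more at the single tested concentration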;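 further: wild-type TIM10 isogenic control strain grown at permissive 25 °C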
NALP1 yeast inh – NALP1 inflammasome inhibitors in reconstituted yeast, colorimetric, S. cerevisiae, triplicate retest; S. cerevisiae NALP1/ASC/caspase-1 growth, X-gal OD620, 72 h; inhibition, % at 10 µM; 280,000 tested, 0.61% active; AID 2071, 2009; in the data active means inhibition mostly above about 24%, no sharp cut-off; inactive means mostly below about 32%
tim10-1 conf – growth inhibitors of tim10-1 mutant yeast, confirmation, single concentration, luminescence, S. cerevisiae | shares compounds with tim10-1 inh | S. cerevisiae tim10-1 ts strain growth, BacTiter-Glo, 24 h | inhibition, % at 20 µM | 7,400 tested, 56% active | AID 463213, 2010;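 active means inhibition of yeast growth at or above a set limit in either of two repeat tests at 20 µM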;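 further: tim10-1 mutant grown at permissive 25 °C to find synthetic lethal compounds; 0% = DMSO yeast wells and 100% = medium wells without yeast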
An asterisk follows results filed as active; . = no result given. This is a sample that favours compounds with a hit; in the whole collection about 4.1% have one here.

SMILES | PfHsp90 yeast 2 | tim23-1 inh | tim10-1 inh | NLRP3 yeast inh | TIM10 inh | NALP1 yeast inh | tim10-1 conf
CCOc1ccc(CSC(=N)N)cc1Cl | 0.6 | 5.8 | 7.6 | 5.1 | -4.3 | 2.7 | .
Cc1ccc(S(=O)(=O)N2CCCCC2CCNC(=O)C(=O)NCc2ccco2)cc1 (centres undefined) | -13.4 | 36.6 | 42.3* | 20.0 | 0.5 | . | 13.4
CCOC(=O)C1=C(N)Oc2ccc3ccccc3c2C1c1ccc(O)c(OC)c1 (centres undefined) | -42.7 | 46.9 | 40.1* | 5.3 | 10.7 | 17.6 | 22.6
S=C(Nc1cccnc1)NC1CC2CCC1C2 (centres undefined) | -4.8 | 6.4 | 14.5 | 13.1 | 16.6 | 13.7 | .
COc1ccc(Cl)cc1NC(=O)NCc1ccc2c(c1)OCO2 | 0.9 | -6.9 | -10.2 | 12.0 | -1.1 | 16.7 | .
O=C(COC(=O)Cc1ccc(S(=O)(=O)N2CCOCC2)s1)Nc1ccc([N+](=O)[O-])cc1 | . | 5.0 | 3.1 | -5.6 | 0.3 | . | .
Cc1ccc(C(=O)N/N=C(/CC(=O)c2cccs2)C(F)(F)F)cc1 | -39.6 | 47.4 | 46.8* | -3.4 | 27.4 | 7.8 | 28.9*
Cc1ccc(C(=O)Nc2ccc3c(c2)OCO3)cc1Cl | . | 7.9 | -2.4 | 18.9 | 15.5 | 14.3 | .
Cc1ccc(Nc2nnc(C3C(=O)N(C)C4(C)CC3c3cc(Br)ccc3O4)s2)cc1 (centres undefined) | -16.3 | 18.0 | 45.1* | -13.2 | 21.8 | 24.0 | 6.1
Cn1ncc(Br)c1C(=O)N/N=C/c1ccc(OS(=O)(=O)c2ccccc2)cc1 | . | 30.5 | 45.3* | 9.4 | 34.7 | 2.6 | 25.1
COc1ccc(-c2cc(CC3(C(=O)O)CCN(C(=O)OC(C)(C)C)CC3)on2)c(OC)c1 | 26.9 | 12.3 | 4.3 | -2.7 | -9.8 | 9.7 | .
CC1(c2ccc(OC(F)F)cc2)NC(=O)N(CC(=O)Nc2ccc(OC(F)F)cc2)C1=O (centres undefined) | -6.0 | 4.1 | -8.9 | 0.5 | 9.7 | -11.3 | .
CCCCCOc1ccc(C(=O)CCC(=O)NC(C)c2ccc(S(N)(=O)=O)cc2)cc1 (centres undefined) | -2.8 | 21.7 | 8.1 | 15.2 | 2.6 | . | .
CC(C)(C)OC(=O)C[C@H]1C/C=C\C[C@H](CC(=O)NCCO)C(=O)N2CCC[C@@H]2COC1=O | -22.6 | -7.7 | 0.1 | 15.7 | 8.0 | . | .
Cn1c2ccccc2c(=O)c2cc(C#Cc3ccsc3)ccc21 | -36.1 | -14.3 | 0.3 | -34.1 | -8.1 | -10.7 | .
COc1cccc(-c2cc(C(=O)Nc3cc(OC)c(OC)c(OC)c3)no2)c1 | -10.0 | 45.4 | 50.5* | 13.1 | 25.3 | -6.4 | 41.8*
COc1ccc(-c2cc(-c3ccccc3)c(C#N)c(SCC(=O)Nc3ncc(C)s3)n2)cc1 | -19.3 | 21.0 | 42.5* | -1.9 | 10.1 | 9.4 | 18.6
COc1ccc(/C=C\C(=O)O[C@@H]2C(O)C(O[C@@H]3OC(C)[C@H](O[C@@H]4OCC(O[C@H]5O[C@H](CO)[C@@H](O)C(O)C5O)C(O)C4O)C(O)C3O)[C@H](OC(=O)[C@]34CCC(C)(C)C[C@@H]3C3=CCC5[C@@]6(C)CC(O)C(O[C@@H]7OC(CO)C(O)[C@H](O)[C@H]7O)[C@@](C)(C(=O)O)C6CC[C@@]5(C)[C@]3(CO)CC4)O[C@H]2C)cc1 (some centres undefined) | 107.8* | 16.2 | 47.8* | 26.1 | -12.0 | . | 38.5*
COc1ccccc1NS(=O)(=O)c1cc(-c2cnc(C3CC3)o2)ccc1C | 4.9 | 44.9 | 45.0* | -10.6 | -2.2 | 16.3 | 11.8
CCN1C(=O)[C@H]2[C@@H](c3ccc(-c4ccc(OC)cc4)cc3)N[C@@](C)(C(=O)OC)[C@H]2C1=O | -0.3 | 17.6 | 7.5 | 2.6 | 14.3 | . | .
c1ccc(CSc2nc3ncncc3[nH]2)cc1 | -2.4 | 17.2 | 6.0 | 5.9 | 2.8 | -12.5 | .
COc1cccc(NC(=O)CN(C)C(=O)c2ccc(Cl)c(S(=O)(=O)N3CCCCCC3)c2)c1 | -3.2 | 2.4 | 3.0 | -9.0 | -3.0 | . | .
O=C(Nc1ccccc1N1CCOCC1)c1cc(-c2ccncc2)nc2ccccc12 | 4.4 | 31.0 | 34.6 | 16.3 | 19.1 | 16.0 | .
N#Cc1c(-c2cccs2)cc(-c2cccnc2)nc1N | -5.6 | 36.6 | 42.7* | 1.3 | 25.6 | -4.4 | 28.6
Nc1nc(Nc2cccc(C(F)(F)F)c2)nc(C(F)(F)F)n1 | 45.1 | 41.8 | 44.1* | 17.0 | 39.3 | 19.5 | 35.4*
COc1ccccc1N1CCN(C(=O)c2cc3sccc3n2C)CC1 | 17.4 | 39.9 | 42.8* | 0.7 | 33.0 | -14.6 | 45.6*
CCOC(=O)C1(CCCc2ccccc2)CCN(Cc2nccn2CC)CC1 | 2.6 | 17.9 | 41.4* | 26.9 | 26.1 | 11.9 | 29.5
